Many of the other results were omitted from the sample, so hits are more common in it than they were.
Artemis inh: inhibitors of human Artemis endonuclease activity; recombinant Artemis, quenched FAM hairpin cleavage fluorescence; inhibition, % at 10 µM; actives 0.78% (n = 30,000); AID 686954;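 active means at 10 µM dose, at least 30% inhibition, measured as corrected fluorescence normalized to stimulator and neutral control wells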
Target sequence (Q96SD1 whole entry, looked up): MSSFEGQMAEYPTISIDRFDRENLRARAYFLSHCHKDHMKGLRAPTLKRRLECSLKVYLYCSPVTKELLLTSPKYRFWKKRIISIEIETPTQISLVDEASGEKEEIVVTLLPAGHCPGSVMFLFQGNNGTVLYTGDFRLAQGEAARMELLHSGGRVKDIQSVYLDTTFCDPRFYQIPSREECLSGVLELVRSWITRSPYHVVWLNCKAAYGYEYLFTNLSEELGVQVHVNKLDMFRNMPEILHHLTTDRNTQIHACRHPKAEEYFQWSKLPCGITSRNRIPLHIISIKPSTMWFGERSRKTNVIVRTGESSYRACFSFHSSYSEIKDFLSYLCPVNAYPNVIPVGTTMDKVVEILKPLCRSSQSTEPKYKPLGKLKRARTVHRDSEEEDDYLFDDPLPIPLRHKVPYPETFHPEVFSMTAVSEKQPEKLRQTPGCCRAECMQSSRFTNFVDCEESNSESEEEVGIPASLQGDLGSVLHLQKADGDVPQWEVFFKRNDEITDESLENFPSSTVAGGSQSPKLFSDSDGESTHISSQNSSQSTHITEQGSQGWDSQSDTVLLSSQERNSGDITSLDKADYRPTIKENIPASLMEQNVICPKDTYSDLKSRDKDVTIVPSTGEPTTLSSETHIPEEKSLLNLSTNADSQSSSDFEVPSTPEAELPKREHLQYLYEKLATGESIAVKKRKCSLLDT
* marks the source's active call; other numbers are inactive results.

For O=C(c1ccccc1)c1nn(-c2ccccc2)c(=O)cc1C(F)(F)F the results were Artemis inh -4.
Screening COc1ccc(NC(=O)CSc2nc3c(cc2C#N)CN(C)CC3)cc1 returned Artemis inh 37*.
`O=C(Nc1cccc2nsnc12)c1ccc(F)cc1` gave Artemis inh 13.
Screening CCOC(=O)c1ccc(NC2=CC(=O)C(=O)c3ccccc32)cc1 returned Artemis inh 66*.
O=C1c2ccccc2C(=O)N1CCc1nc2ccccc2c(=O)n1CCCn1ccnc1 was read as Artemis inh 6.
`CCOC(=O)C(C)n1ncn2cccc2c1=O` (stereo unspecified) gave Artemis inh 33*.
For CC1=C(C(=O)N2CCCCC2)C(c2cccs2)C2=C(CCCC2=O)N1 (stereo unspecified) the results were Artemis inh -10.
`CCn1cc(/C=N/NS(=O)(=O)c2ccc(OC)cc2)c(C)n1` gave Artemis inh -5.
`O=C(NC(O)C(=O)c1cccs1)c1cccnc1` (stereo unspecified) gave Artemis inh -5.
CCCc1cc(=O)[nH]c(SCC(=O)N2CCN(c3ccc(F)cc3)CC2)n1 was read as Artemis inh 1.
`CC1CC(=O)C=C(O)C1C(=O)OC(C)(C)C` (stereo unspecified) gave Artemis inh 7.
O=C(Cc1cn2ccsc2n1)Nc1ccccc1Oc1ccccc1 was read as Artemis inh -1.
CCCCOCP(=O)(CCCC)COCCCC was read as Artemis inh 1.
For COc1cc2ccccc2cc1C(=O)Nc1cccnc1 the results were Artemis inh -1.
`COCC(C)NCc1ccccc1C` (stereo unspecified) gave Artemis inh -12.
`Cc1nn2c(-c3ccc(Cl)cc3Cl)nnc2s1` gave Artemis inh -4.
`Cc1[nH]n2c(=O)cc(-c3ccc([N+](=O)[O-])cc3)nc2c1-c1ccccc1` gave Artemis inh 32*.
Screening Cc1cc(NS(=O)(=O)c2ccc(NC(=S)NC(=O)c3ccc(Cl)cc3Cl)cc2)no1 returned Artemis inh 30*.
`COc1ccc(CCNC(=O)c2ccn[nH]2)cc1OC` gave Artemis inh -13.
Screening C=CCOc1nc(N(C)C)nc(N(C)C)n1 returned Artemis inh -3.
Screening CCNc1ccc(Br)cc(C(=O)/C=C/c2ccc3c(c2)OCO3)c1=O returned Artemis inh 34*.
For COc1cccc(NC(=O)Cn2c(=O)c3c(ncn3Cc3ccccc3)n(Cc3ccccc3)c2=O)c1 the results were Artemis inh -14.
For NC(=O)c1cc2cc(Br)ccc2oc1=NCc1ccccc1 the results were Artemis inh 1.
Screening COc1ccc(N/C(N)=N/c2nc(CSc3ccc(C)cc3)cc(=O)[nH]2)cc1 returned Artemis inh 14.
`CCOC(=O)Nc1c(O)ccc2oc(C)c(-c3ccccc3)c12` gave Artemis inh -4.
Cc1ccc2c(c1)c1c3n2CCN(C(=O)CN2CCN(C)CC2)C3CCC1 (stereo unspecified) was read as Artemis inh 8.
For Cc1cc(/C=N/n2cnnc2)c(C)n1-c1ccccc1 the results were Artemis inh -4.
CCn1c(SCC(=O)Nc2oc(-c3ccccc3)c(-c3ccccc3)c2C#N)nnc1-c1ccco1 was read as Artemis inh 26.
`CCOc1ccc2nc(NC(=O)C3CCCN(S(=O)(=O)c4cccs4)C3)sc2c1` (stereo unspecified) gave Artemis inh 34*.
Screening Cc1ccc(Sc2cc(Cl)nc(N)n2)cc1 returned Artemis inh -8.
Screening O/N=C1/CCc2nonc2/C1=N/O returned Artemis inh -5.
Screening COc1ccccc1Nc1nc(C)cc(C)c1C(N)=O returned Artemis inh -1.
For CC1CC(C)CN(Cc2nc(N)nc(Nc3ccccc3)n2)C1 (stereo unspecified) the results were Artemis inh -3.
For COc1ccccc1N/C(N)=N/c1nc(CSc2ccc(C)cc2)cc(=O)[nH]1 the results were Artemis inh 30*.
Screening Cn1c(-c2ccc(C=O)s2)nc2c3ccccc3c3ccccc3c21 returned Artemis inh 46*.
Screening Nc1[nH]nc2nc(NCc3ccccc3)c3c(c12)CCN(Cc1ccccc1)C3 returned Artemis inh -3.
Screening COc1ccc(NC(=S)Nc2ccc(OCc3ccccc3)cc2)cc1OC returned Artemis inh -3.
COc1ccccc1NC(=O)C(=O)N/N=C(\C)CC(=O)Nc1ccc(OCc2ccccc2)cc1 was read as Artemis inh 33*.
Screening O=C(Nc1ncc2c(n1)CC(c1ccco1)CC2=O)c1ccccc1 (stereo unspecified) returned Artemis inh -3.
Screening CN(C)CCCNC(=O)CCC1CCCCC1 returned Artemis inh -8.
Screening CCOC(=O)c1c(N2C(=O)Nc3cc(Cl)c(Cl)cc3N2O)sc2c1CCCCC2 returned Artemis inh 19.
Screening Cc1cccc(-n2cnc3c(c2=O)c2nc4ccccc4nc2n3Cc2ccco2)c1 returned Artemis inh 16.
`O=C(CCCOc1ccc(Cl)cc1)NCC1CCCO1` (stereo unspecified) gave Artemis inh -8.
Screening CC(=Nc1ccc(C)c(C)c1)C1=C(O)CSC1=O returned Artemis inh -1.
For N#Cc1c(SCc2cccc(Cl)c2)sc(C(=O)c2ccccc2)c1N the results were Artemis inh 6.
Screening CCc1noc2c1/C(=N\O)CC(c1ccccc1)C2 (stereo unspecified) returned Artemis inh -1.
CCc1ccc(N(CC(=O)Nc2ccc(OC)cc2OC)S(C)(=O)=O)cc1 was read as Artemis inh -5.
`CC(=O)N(C)/C=C1\Sc2ccccc2C1=O` gave Artemis inh -6.
CCC(N)C12CC3CC(CC(O)(C3)C1)C2 (stereo unspecified) was read as Artemis inh -7.
`CCC(C)n1c(NC(=O)c2ccccc2)c(C#N)c2nc3ccccc3nc21` (stereo unspecified) gave Artemis inh 39*.
`Brc1ccc2nc3c(n2c1)CCCC3` gave Artemis inh 2.
Cc1ccc(C(=O)c2cn[nH]c2-c2ccccc2O)cc1 was read as Artemis inh -1.
O=S(=O)(Nc1nc2ccccc2nc1NCc1ccco1)c1ccc(Cl)cc1 was read as Artemis inh 13.
CCOC(=O)N1CCN(c2cc(NCCC(=O)O)c3c4c(onc24)-c2ccccc2C3=O)CC1 was read as Artemis inh 33*.
COc1ccc(/C=C2\N=C(SC)SC2=O)cc1OC was read as Artemis inh -2.
Screening Cc1[nH]n(-c2ccccc2)c(=O)c1C(C[N+](=O)[O-])c1ccc(Br)cc1 (stereo unspecified) returned Artemis inh 34*.
CCn1c(SCCC(=O)Nc2ccccc2)nnc1-c1ccc(OC)cc1 was read as Artemis inh -3.
For Cc1cc(S(=O)(=O)Nc2nc(CN3CCOCC3)nc3sc4c(c23)CCCC4)ccc1F the results were Artemis inh -6.
Cc1nc2ccccc2nc1N1CCOCC1 was read as Artemis inh 4.
Cc1ccc(C2CC(=O)NC(SCC(=O)Nc3nccs3)=C2C#N)cc1 (stereo unspecified) was read as Artemis inh 8.

Screening results: PubChem BioAssay, Sanford-Burnham Center for Chemical Genomics
